This is an account of results in PubChem BioAssay (NCI).

About 83,000 compounds went through this panel and 20% of them were active in at least one assay; those are over-represented in the sample as a whole.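 Cells were grown in 96-well plates and exposed to the test compound at a single concentration for 48 hours; results are reported as percent growth, with values below 10 considered active.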 Values without a mark were called inactive. Calls of active or inactive are those of the source.

This experiment deals with MDA-MB-468 breast. Briefly: NCI-60 one-dose screen, 48 h (100 = growth as untreated, 0 = no growth, -100 = all killed). Particulars: 10 µM unless noted.
With `CCOC(=O)c1c(O)c2cc(-c3ccccc3)nc(OCC)c2c(=O)n1C`, the growth is 89%. With `COc1cc(-c2nc3cc(Cl)c(Cl)cc3[nH]2)ccc1OCC(=O)N=Nc1c(O)[nH]c2ccc(Cl)cc12`, the growth was -56.3% (active). Consider `C/C(=N\O)c1ccc(NC(=O)CSc2nnc(-c3cc(-c4ccc(S(C)(=O)=O)cc4)nc4ccccc34)n2-c2ccccc2)cc1`, for which the growth was 92.6%. Under `Cc1cccc(CO)c1` stands 107%. Under `CC(=O)OC[C@]12CC[C@@H](C(=O)CBr)[C@@H]1[C@H]1CC[C@@H]3[C@@]4(C)CCCNC(C)(C)[C@@H]4CC[C@@]3(C)[C@]1(C)CC2` stands -67.7% [100 µM] (active); under `CCN1CCN(c2nc3ccccc3c3c(=O)c4cc(F)ccc4sc23)CC1`, 70.9%; under `N#Cc1c(-c2cccs2)cc(-c2cnccn2)nc1SCC(=O)N/N=C/c1cccs1`, 64.6%.

For `Cc1ccc(CNc2ccc(Cl)cc2NCc2ccc(C)c(O)c2)cc1O`, the growth was 32.5%. For the compound `CN(C[C@H]1Cc2c(cccc2N2CCN(c3ncccn3)CC2)CN1)[C@H]1CCCc2cccnc21`, the growth is 37.6%. Regarding `OCCNCCNC(Cc1ccc(Cl)cc1)c1ccccc1` (centres undefined), the growth was 86.4%.

As to `CCC#CC[C@H]1C/C=C2/C(=O)C=C[C@@H]2C/C=C\CCCC(=O)O1`, the growth is -3.46% (active).

Take `O=C(Oc1ccccc1)c1cc(O)c(O)c(O)c1`: the growth is 71.7%. With `O=C(/C=C/c1ccccc1)c1cccc(OCCCOc2cccc(C(=O)/C=C/c3ccccc3)c2)c1`, the growth is 93.9%.

As to `COc1ccc2c3c(ccc2c1)C(=O)/C(=C\O)CC3`, the growth is 111%.
